{"source": "the supplement of paper PMC11417369", "note": "± gives the standard deviation of the averaged measurements. In all, about 25,000 sequences were measured (“ln(normalized median fluorescence intensity)”: median about 10, highest 2% from about 12 on). The sample holds the highest values, similar sequences and a random draw of the others, so the mix is not that of the screen."}
{"test_system": "PfAP2-G AP2 domain (GST-tagged)", "experiment": "gcPBM binding intensity (ln(normalized median fluorescence intensity)); higher = stronger DNA binding", "outline": "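In this array assay, P. falciparum DNA-binding domains with a GST tag, expressed in E. coli, were applied for 1 h to primer-extended double-stranded 36-bp intergenic genomic probes and negative controls on an Agilent 4 × 180k array. Bound protein was visualised with Alexa488 anti-GST antibody at 488 nm. Binding intensity is the highest Masliner-normalised natural-log median intensity across replicate spots of either probe orientation.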"}
{"sequence": "TATTTATTTATGTACGCACACAGTTGATATTAATTC [CACACA_site2754]", "gcPBM binding intensity (ln)": "11.6 ± 0.96"}
{"sequence": "CCCCCCGTGTTATATACACACATAATCAAATAAAAT [CACACA_site4111]", "gcPBM binding intensity (ln)": "11.8 ± 0.99"}
{"sequence": "ATATAAACATGTTTGTGTACGTAATATGAAAAATAA [XGTACX_site8157]", "gcPBM binding intensity (ln)": "11.7 ± 1"}
{"sequence": "GGGGGGGGAGGGTGAATACACACGTAATAATCATAA [CACACA_site1716]", "gcPBM binding intensity (ln)": "11.6 ± 0.94"}
{"sequence": "AAAGAAGGGAAACACACACACACACCCACAAAAAAA [CACACA_site3766]", "gcPBM binding intensity (ln)": "10.3 ± 0.33"}
{"sequence": "TAATTTATAAATAATTGTACATAGTTTATTTAGATT [XGTACX_site4599]", "gcPBM binding intensity (ln)": "10.9 ± 0.43"}
{"sequence": "GAATAAATAAGATACGTACACACATATACAAAATAT [CACACA_site3660]", "gcPBM binding intensity (ln)": "11.7 ± 1.1"}
{"sequence": "TTTTAATGATATATGAGTACACATTGTTTTTTATAA [XGTACX_site1072]", "gcPBM binding intensity (ln)": "11.6 ± 1"}
{"sequence": "TATAAGAATAAAAAGGGTACATAAAATAATAATATA [XGTACX_site2355]", "gcPBM binding intensity (ln)": "11.3 ± 0.73"}
{"sequence": "TTTCATTTTAGAAGTACACACAAAAAATAAAATAAT [CACACA_site2141]", "gcPBM binding intensity (ln)": "11.6 ± 0.92"}
{"sequence": "GTATATATGTATGTATGTACGTATATAGTTATGTAT [XGTACX_site6769]", "gcPBM binding intensity (ln)": "11.6 ± 0.93"}
{"sequence": "TTATATACATAAAAATGTACTTTTTATAAAATATAT [XGTACX_site8281]", "gcPBM binding intensity (ln)": "11.2 ± 1"}
{"sequence": "ATATAATTACATTGATGTACACGAAATGATTAACAT [XGTACX_site5183]", "gcPBM binding intensity (ln)": "11.7 ± 1.1"}
{"sequence": "AAATTACCCTTGTGTACACATATATTATCTGTATTA [CACACA_site4514]", "gcPBM binding intensity (ln)": "12 ± 1.4"}
{"sequence": "AACATATACACGAACACACACACATATAAATAAATA [CACACA_site6380]", "gcPBM binding intensity (ln)": "10.3 ± 0.37"}
{"sequence": "CAACAAAAATTATTTACACACAAAAGGCAAGGAAAT [CACACA_site1971]", "gcPBM binding intensity (ln)": "10.5 ± 0.28"}
{"sequence": "TTTCTTACAACAACAACAAAAAAAAATAAATAAAAT [GTGCAC_negctrl_site711]", "gcPBM binding intensity (ln)": "9.91 ± 0.16"}
{"sequence": "AAAAAAAAATTAATATATAAAAGGATATATATATAT [GTGCAC_negctrl_site449]", "gcPBM binding intensity (ln)": "9.77 ± 0.46"}
{"sequence": "AGAAAATTAAAAAGAACACACAAATATATATATAAT [CACACA_site5896]", "gcPBM binding intensity (ln)": "10.045 ± 0.007"}
{"sequence": "TATATTGCAAAAAGTACACACATAAATAAATACATA [CACACA_site6589]", "gcPBM binding intensity (ln)": "11.6 ± 1.1"}
{"sequence": "TTTTATTATTAAACATGTACCCATATTATTGTTATG [XGTACX_site5563]", "gcPBM binding intensity (ln)": "11.2 ± 0.56"}
{"sequence": "ATGCATATAACTACGTGTACAAATATACACAAATAC [XGTACX_site8811]", "gcPBM binding intensity (ln)": "11.4 ± 0.86"}
{"sequence": "AACCACATGGTGTAATGTACATTACCTTAACAATAA [XGTACX_site3055]", "gcPBM binding intensity (ln)": "10.7 ± 0.42"}
{"sequence": "TTATAAAATTACTTGGTGCATTAGAATATTTCAATA", "gcPBM binding intensity (ln)": "10.1 ± 0.3"}
{"sequence": "TTTTTTTTTTTTTTATGTACATATATATATTTTATT [XGTACX_site6915]", "gcPBM binding intensity (ln)": "11.2 ± 0.98"}
{"sequence": "TGTACAACAATTTTTGCACACACCAAAACATAAAAT [CACACA_site1598]", "gcPBM binding intensity (ln)": "11.1 ± 0.2"}
{"sequence": "TATAAATAGAGGAAGCGTACATATATATATATATAT [XGTACX_site4993]", "gcPBM binding intensity (ln)": "11.3 ± 1"}
{"sequence": "TATAAATAAATGCGTACACACTAATAAAAAAAAAAA [CACACA_site4630]", "gcPBM binding intensity (ln)": "11.6 ± 1.1"}
{"sequence": "AAAAAAAAAAAAAAAAGTACACACTTTTGCCTACAT [XGTACX_site6583]", "gcPBM binding intensity (ln)": "11.6 ± 0.86"}
{"sequence": "AAAAAAATAAAACACATACATATATGTATATATATA [GTGCAC_negctrl_site390]", "gcPBM binding intensity (ln)": "9.77 ± 0.2"}
{"sequence": "CGCATGTATTTTGTGTGTACTAATTATAATCAACTT [XGTACX_site4709]", "gcPBM binding intensity (ln)": "11.4 ± 0.83"}
{"sequence": "AAATTACTTTCACAGTGTACTTGGAAAAAAAAAAGA [XGTACX_site1046]", "gcPBM binding intensity (ln)": "11.3 ± 0.8"}
{"sequence": "AAAGACAAAAGGAATTGTACATAATATATAAAATAT [XGTACX_site2923]", "gcPBM binding intensity (ln)": "10.8 ± 0.54"}
{"sequence": "AGAAATTTACAAATACGTACACACATATATATATAT [XGTACX_site3141]", "gcPBM binding intensity (ln)": "11.9 ± 1.4"}
{"sequence": "AAGAAAAAAGGGGACAAGGCATATCTATATATACAT [TGCATGCA_negctrl_site172]", "gcPBM binding intensity (ln)": "10.7 ± 0.52"}
{"sequence": "TTCTGTGTGTATTGGCGTACAATTATTTTGCCTACA [XGTACX_site205]", "gcPBM binding intensity (ln)": "11.7 ± 0.83"}
{"sequence": "GTGAAATTATTTCCGTGTACACATAAATATATATTT [XGTACX_site3989]", "gcPBM binding intensity (ln)": "11.8 ± 0.99"}
{"sequence": "AGTAATAAATTTTATACATGCATAAAAAAAAAAAAA [TGCATGCA_site661]", "gcPBM binding intensity (ln)": "9.72 ± 0.27"}
{"sequence": "TCACACCTTTTTGGTTGTACTTAAATTTCTTTTTTT [XGTACX_site6438]", "gcPBM binding intensity (ln)": "11.2 ± 0.75"}
{"sequence": "TATATACAAATATGTACACACATTACAGATGTACAT [CACACA_site6586]", "gcPBM binding intensity (ln)": "11.8 ± 0.82"}
{"sequence": "GATAACAATATGTGTACACATTTATATCTCCACATA [CACACA_site5442]", "gcPBM binding intensity (ln)": "11.7 ± 0.83"}
{"sequence": "AATATATATATTTAAGTGCATAATATTGTAATATTA", "gcPBM binding intensity (ln)": "9.91 ± 0.028"}
{"sequence": "AACATATACACGAACACACACACATATATATATATA [CACACA_site502]", "gcPBM binding intensity (ln)": "10.3 ± 0.26"}
{"sequence": "GAATTTCGATATATGTGTACGCATTTGTATTATAGG [XGTACX_site6332]", "gcPBM binding intensity (ln)": "11.7 ± 1.1"}
{"sequence": "ATTTTTTTTTTTATGTGTACATATATTTTTTTAATT [XGTACX_site7921]", "gcPBM binding intensity (ln)": "11.6 ± 0.97"}
{"sequence": "AAAGAATTTAAATATTGTACGCAATATATAAAAAAA [XGTACX_site7616]", "gcPBM binding intensity (ln)": "11.5 ± 0.92"}
{"sequence": "TAATTATTATTAATAGTACACACTATGGCATTTCAA [CACACA_site2488]", "gcPBM binding intensity (ln)": "11.1 ± 0.84"}
{"sequence": "TATATATATATATGTACACACATATATACCTTTCAT [CACACA_site2679]", "gcPBM binding intensity (ln)": "11.4 ± 0.81"}
{"sequence": "TTTTTTTTTTTTGTGCGTACATACCATTTTAATAAT [XGTACX_site2760]", "gcPBM binding intensity (ln)": "11.6 ± 0.92"}
{"sequence": "AAAATAATGTTTATATGTACATATATATATATATAT [XGTACX_site8815]", "gcPBM binding intensity (ln)": "11 ± 0.57"}
{"sequence": "AAACCAAAAATAACACGTACAAAAATAAAAAGTATA [XGTACX_site4261]", "gcPBM binding intensity (ln)": "11.2 ± 0.74"}
{"sequence": "TTTATTTTGTAGTGTACACATATATATATATATATA [CACACA_site5843]", "gcPBM binding intensity (ln)": "11.7 ± 0.96"}
{"sequence": "TTAAGAAACAAAGAAAGTACACAACATAATATAGAA [XGTACX_site477]", "gcPBM binding intensity (ln)": "11.4 ± 0.69"}
{"sequence": "GGATAAGAAAAGAAGTGTACATATATATATATATAT [XGTACX_site8290]", "gcPBM binding intensity (ln)": "11.2 ± 0.68"}
{"sequence": "TTTTTTAAAAATAACTGTACAGAGGCTGTTAGGATA [XGTACX_site2521]", "gcPBM binding intensity (ln)": "11 ± 0.4"}
{"sequence": "AATAATTAAATATATTTATAACAGGAAAATATTTAT [XGTACX_negctrl_site175]", "gcPBM binding intensity (ln)": "10.2 ± 0.16"}
{"sequence": "TTACACATATTATATATATATAAAAAAAAAAAATAT [CACACA_negctrl_site1684]", "gcPBM binding intensity (ln)": "9.82 ± 0.29"}
